Drawing on PubChem BioAssay (NCATS), this text covers activation, Potency and activity change, negative = inhibition for 23 compounds.

Inconclusive results are not listed. Unmarked numbers belong to inactive results. Active and inactive are the calls of the source. The call rests on the fitted dose curve; in most records, active means well fitted curve in the direction sought with a large enough effect; inconclusive means small, poorly fitted or top-dose-only effect, or another doubt; inactive means no such curve, though single readings can be large; an effect the other way counts as inactive or inconclusive.

In assay [1] the target is Cellular tumor antigen p53 (Homo sapiens) (UniProt P04637). Description: Primary qHTS for small molecule compounds that upregulate eGFP-tagged delta133p53alpha (in N-terminal) cells. (AID 2060322). Further: nearly all actives have a fitted effect of over 75% in size. Further: potency means the concentration at half of the fitted maximal effect.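 On activation: series mostly up to about 56 µM; 0% = DMSO vehicle and 100% = reference activator.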 The conditions noted are these: NCI-H358 eGFP-delta133p53alpha fluorescence, 24 h; activation: hits give high values. The method, boiled down:
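NCI-H358 cells pre-induced 24 h with 10 ng/ml doxycycline to express N-terminal eGFP-delta133p53alpha, then dosed 24 h at 37C without doxycycline; fixed, Hoechst-stained, GFP intensity by laser scanning cytometry, normalized to DMSO (0%) and 57.5 uM 5-azacytidine (100%).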
(In general: Quantitative high-throughput screening tests each substance at several concentrations.)

Assay [2] addresses Aldehyde dehydrogenase, mitochondrial (Homo sapiens) (UniProt P05091). Kind of assay: qHTS for Inhibitors of the Aldehyde Dehydrogenase Family (ALDH2) Primary screen (AID 2061308).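 Further: plate controls were vehicle for no effect and reference inhibitor for full effect; nearly all actives have a fitted effect of over 55% in size.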
Assay [3] deals with Retinaldehyde dehydrogenase 3 (Homo sapiens) (UniProt P47895). Kind of assay: qHTS for Inhibitors of the Aldehyde Dehydrogenase Family (ALDH1A3) Primary screen (AID 2061315).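 Further: plate controls were DMSO vehicle for no effect and reference inhibitor for full effect.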

Sequence of Cellular tumor antigen p53 (Homo sapiens) (P04637 whole entry, looked up): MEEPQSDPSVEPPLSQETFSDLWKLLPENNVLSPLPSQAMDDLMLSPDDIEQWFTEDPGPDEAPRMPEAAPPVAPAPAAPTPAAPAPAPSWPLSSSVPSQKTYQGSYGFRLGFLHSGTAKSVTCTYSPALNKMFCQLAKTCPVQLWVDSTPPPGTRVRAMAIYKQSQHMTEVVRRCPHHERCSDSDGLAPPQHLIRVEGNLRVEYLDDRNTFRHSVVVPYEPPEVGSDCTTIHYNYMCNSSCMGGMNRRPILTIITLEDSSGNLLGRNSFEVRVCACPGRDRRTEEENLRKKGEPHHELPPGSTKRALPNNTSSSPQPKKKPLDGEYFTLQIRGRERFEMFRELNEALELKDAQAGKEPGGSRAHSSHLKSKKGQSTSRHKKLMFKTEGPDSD

Regarding `C=C(C(=O)O)[C@@H]1CC=C2CCC[C@H](C)[C@@]2(C)C1`, the activation in assay [1] is -21.4%. In addition, the Potency entry in assay [2] and in assay [3] was “inactive” each time.
With `COc1ccc(/C=C/C(=O)O[C@H]2[C@H](O[C@H]3[C@@H]4C=CO[C@@H](O[C@@H]5O[C@H](CO)[C@@H](O)[C@H](O)[C@H]5O)[C@@H]4[C@@]4(CO)O[C@@H]34)O[C@@H](C)[C@H](O)[C@H]2OC(C)=O)cc1`, the activation in assay [1] was -0.763%. The Potency entry in assay [2] and in assay [3] was “inactive” throughout.
With `C=C1C(OC(=O)/C(C)=C\C)[C@@]23CCC4[C@@](C)(CCC[C@@]4(C)C(=O)O)C2CC[C@H]1C3OC(C)=O` (some centres undefined), in assay [1], the activation is -28.2%. Further, the Potency result in assay [2] and in assay [3] was “inactive” throughout.
With `CC(=O)N[C@H]1CCN(c2ccc(C3=NOC(CN[S+](=O)([O-])C(C)C)C3)cc2F)C1` (some centres undefined), the activation in assay [1] is 11.7%. The Potency entry in assay [2] and in assay [3] was “inactive” in each case.
As to `CC(=O)O[C@H]1CC(C)(C)CC2[C@@]13[C@H](O)C[C@]1(C)[C@@]2(CCC2[C@@]4(C)CC[C@H](O[C@@H]5OC[C@H](O[C@@H]6O[C@H](CO)[C@@H](O)[C@H](O)[C@H]6O[C@@H]6OC[C@@H](O)[C@H](O)[C@H]6O)[C@H](O)[C@H]5O[C@@H]5O[C@H](CO)[C@@H](O)[C@H](O)[C@H]5O)C(C)(C)C4CC[C@]21C)O[C@@H]3O` (some centres undefined), the activation in assay [1] was -7.63%. For the same compound, the Potency entry in assay [2] and in assay [3] was “inactive” in each case.
For the compound `COC(=O)C1(C)CCCC2(C)c3ccc(C(C)C)cc3C(O)C(O)C12` (centres undefined), in assay [1], the activation was -14.3%. Also, the Potency result in assay [2] and in assay [3] was “inactive” in each case.
With `NC(=O)Nc1cc(-c2cccc(F)c2)sc1C(=O)NC1CCCNC1` (centres undefined), in assay [1], the Potency was 19 µM (active). Moreover, the Potency entry in assay [2] and in assay [3] was “inactive” throughout.
`COCC(c1ccc(C(F)(F)F)cc1)N1CCN(C2(C)CCN(C(=O)c3c(C)ncnc3C)CC2)CC1C` (centres undefined): the activation in assay [1] was 12.4%. Besides, the Potency result in assay [2] and in assay [3] was “inactive” throughout.
For `CCC/C=C/C(=O)O[C@H]1CC(C)(C)CC2[C@@]13[C@H](O)C[C@]1(C)[C@@]2(CCC2[C@@]4(C)CC[C@H](O[C@@H]5O[C@H](C(=O)O)[C@@H](O)[C@H](O[C@@H]6O[C@H](CO)[C@H](O)[C@H](O)[C@H]6O[C@@H]6O[C@@H](C)[C@H](O)[C@@H](O)[C@H]6O[C@@H]6OC[C@](O)(CO)[C@H]6O)[C@H]5O[C@@H]5O[C@H](CO)[C@H](O)[C@H](O)[C@H]5O)C(C)(C)C4CC[C@]21C)O[C@H]3O` (some centres undefined), the activation in assay [1] is -12.5%. The activity change, negative = inhibition is 11.6% [at 11.2 µM] in assay [2] and 11% [at 11.2 µM] in assay [3].
Turning to `CC(=O)O[C@@H]1[C@@H](OC(=O)/C=C/c2ccccc2)[C@@H](OC(C)=O)[C@H](O[C@H]2[C@@H]3C=CO[C@@H](O[C@@H]4O[C@H](CO)[C@@H](O)[C@H](O)[C@H]4O)[C@@H]3[C@@]3(CO)O[C@@H]23)O[C@H]1C`, in assay [1], the activation was -12.2%. Moreover, the Potency result in assay [2] and in assay [3] was “inactive” in each case.
In the case of `COc1cc(O)c2c(c1Cl)CC(C)OC2=O` (centres undefined), in assay [1], the activation is 7.14%. Further, the Potency result in assay [2] and in assay [3] was “inactive” each time.
As to `C=C1C[C@]23C[C@H]1CC[C@H]2[C@@]12C=C[C@H](O)[C@@](C)(C(=O)O1)[C@H]2[C@@H]3C(=O)O`, the activation in assay [1] is -28.2%. Besides, the Potency entry in assay [2] and in assay [3] was “inactive” in each case.
For `O=C(CCCN1CCN(c2ccc(F)cc2)CC1)NC1c2ccccc2CSc2ccccc21` (centres undefined), the activation in assay [1] was -15%. Further, the Potency entry in assay [2] and in assay [3] was “inactive” throughout.
As to `CSCC1OC(n2cnc3c(N)ncnc32)C(O)C1O` (centres undefined), the activation in assay [1] was 6.11%. The Potency result in assay [2] and in assay [3] was “inactive” each time.
As for `CC(=O)O[C@H]1CC[C@@]2(C)C(CC[C@@H](C)[C@]23Cc2c(O)cc4c(c2O3)CN([C@@H](CCC(=O)O)C(=O)O)C4=O)C1(C)C` (some centres undefined), in assay [1], the activation was 0.763%. In addition, the Potency entry in assay [2] and in assay [3] was “inactive” in each case.
On to `CC1CCC2(NC1)OC1C(=O)C3C4CCC5CC(O[C@@H]6O[C@H](CO)[C@@H](O)[C@H](O)[C@H]6O[C@@H]6O[C@@H](C)[C@H](O)[C@@H](O)[C@H]6O)CCC5(C)C4CCC3(C)C1C2C` (some centres undefined), for which the activation in assay [1] was 10.7%. For the same compound, the Potency entry in assay [2] and in assay [3] was “inactive” in each case.
For `CC(=O)OC1C[C@@]2(C)[C@@H](CC[C@@H](C)[C@]23Cc2c(O)cc4c(c2O3)CNC4=O)C(C)(C)[C@@H]1O` (some centres undefined), the activation in assay [1] was 9.92%. Also, the Potency entry in assay [2] and in assay [3] was “inactive” in each case.
For `C=CC1C(OC2OC(CO)C(O)C(O)C2O)OC=C(C(=O)OC)C1CC(=O)OCC1C(C)C(O)CC1C(CO)COC(=O)CC1C(C(=O)O)=COC(OC2OC(CO)C(O)C(O)C2O)/C1=C\C` (centres undefined), the activation in assay [1] was -16%. The Potency result in assay [2] and in assay [3] was “inactive” in each case.
For the compound `CC(=O)C1CCC(=O)N1Cc1ccccc1` (centres undefined), the activation in assay [1] was -13.7%. Moreover, the Potency entry in assay [2] and in assay [3] was “inactive” in each case.
As for `C[C@@H]1O[C@@H](O[C@@H]2[C@@H](O[C@@H]3O[C@@H](C)[C@H](O[C@@H]4OC[C@H](O)[C@H](O[C@@H]5OC[C@@H](O)[C@H](O)[C@H]5O)[C@H]4O)[C@@H](O[C@@H]4OC[C@](O)(CO)[C@H]4O)[C@H]3O)[C@H](OC(=O)[C@]34CCC(C)(C)C[C@H]3C3=CCC5[C@@]6(C)C[C@H](O)[C@H](O[C@@H]7O[C@H](CO[C@@H]8OC[C@H](O)[C@H](O)[C@H]8O)[C@@H](O)[C@H](O)[C@H]7O)C(C)(C)C6CC[C@@]5(C)[C@]3(C)C[C@H]4O)OC[C@H]2O)[C@H](O)[C@H](O)[C@H]1O` (some centres undefined), the activation in assay [1] is -8.4%. Moreover, the activity change, negative = inhibition in assay [2] was 17% [at 11.2 µM]; in assay [3], 8.86% [at 11.2 µM].
As for `Cc1coc2c1CC1OC1(C)CCC1OC1(C)C2` (centres undefined), the activation in assay [1] is 4.46%. In addition, the Potency result in assay [2] and in assay [3] was “inactive” in each case.
As for `C[C@]12CCC(=O)C=C1[C@@H](O)C[C@@H]1[C@@H]2[C@@H](O)C[C@@]2(C)[C@H]1CC[C@]2(O)C(=O)CO`, in assay [1], the activation was 16.3%. Also, the Potency result in assay [2] and in assay [3] was “inactive” throughout.
Turning to `CC1CC(O)C2(C)C(C(=O)O)=CCCC2C1(C)CCc1ccoc1` (centres undefined), the activation in assay [1] is 8.93%. The Potency entry in assay [2] and in assay [3] was “inactive” throughout.
